Where “and” joins values, the source holds several entries; their conditions need not be identical. Equal entries are not always repeated. Inconclusive results are not listed. Values without a mark were called inactive. Calls of active or inactive are those of the source. Calls come from the whole dose curve; as a rule, active = well fitted inhibition curve with a large enough effect; inconclusive = small, poorly fitted or top-dose-only effect; inactive = no such curve, though single readings can be large or run the other way.
The compounds below were run against Cruzipain (Trypanosoma cruzi) (UniProt P25779) (assay: Confirmation qHTS Assay for Inhibitors of Cruzain). Details: purified cruzain, Z-FR-AMC fluorescence, 0.01% Triton.
Summary of the method: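 Reaction progress from the 60 s rise in AMC fluorescence (ex 360, em 450 nm) after adding 2 uM Z-FR-AMC. Before this, 1.5 nM cruzain sat 15 min at room temperature with compound in pH 5.5 acetate buffer with 5 mM DTT and 0.01% Triton X-100.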
Note: nearly all actives have a fitted effect of over 40% in size.
Potency is the fitted concentration of half-maximal effect.
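Throughout, for activity change, negative = inhibition: plate controls were uninhibited enzyme control for no effect and buffer wells lacking enzyme for full effect.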

Cruzipain (Trypanosoma cruzi), sequence (P25779 123-467 limits assumed): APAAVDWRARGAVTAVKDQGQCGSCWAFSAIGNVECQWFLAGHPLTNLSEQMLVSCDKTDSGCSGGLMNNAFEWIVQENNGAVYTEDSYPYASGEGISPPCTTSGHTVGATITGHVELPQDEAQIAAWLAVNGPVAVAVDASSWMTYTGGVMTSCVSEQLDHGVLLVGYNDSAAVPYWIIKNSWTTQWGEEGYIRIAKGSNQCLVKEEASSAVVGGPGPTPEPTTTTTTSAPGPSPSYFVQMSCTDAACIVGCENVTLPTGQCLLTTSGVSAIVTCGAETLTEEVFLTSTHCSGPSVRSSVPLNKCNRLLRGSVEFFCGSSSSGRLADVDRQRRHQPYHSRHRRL

Row | Compound | Potency | activity change, negative = inhibition [%]
1 | CC(C)(C)c1ccc(-c2nc(SCC(=O)Nc3ccc(Cl)cc3)[nH]c(=O)c2C#N)cc1 | 12.6 µM (active) | 
2 | CN(C)c1nc(C#N)nc(N(C)C)n1 | 14.1 µM (active) | 
3 | O=C(CNC(=O)C(c1ccccc1)c1ccccc1)OCC(=O)c1cccc2ccccc12 |  | 17.8
4 | COC(=O)Sc1nc(N2CCOCC2)c2c(c1C#N)CC(C)(C)OC2 | 14.1 µM (active) | 
5 | CCC(C)[C@@H](NC(=O)OC(C)(C)C)c1nnc(S(=O)(=O)Cc2cccc(C)c2)o1 (some centres undefined) | 14.1 µM (active) | 
6 | Cc1ccc(S(=O)(=O)N[C@@H](Cc2ccccc2)C(=O)CCl)cc1 | 14.1 µM (active) and 28.2 µM (active) | 
7 | CCC(C)c1ccccc1OCCn1c(CCNC(=O)C2CCCCC2)nc2ccccc21 (centres undefined) | 10 µM (active) | 
8 | CCn1cnc2c(Nc3cc(F)cc(F)c3)nc(C#N)nc21 | 0.01 µM (active) | 
9 | Cc1ccc(OCCn2c(CCNC(=O)C3CCCCC3)nc3ccccc32)cc1 | 0.1 µM (active) | 
10 | O=C(CNC(=O)c1ccccc1)OC(CCc1ccccc1)C(=O)Nc1cc(C(F)(F)F)ccc1Cl (centres undefined) | 7.94 µM (active) | 
11 | O=C1NN(c2ccc(Cl)c(Cl)c2)C(=O)/C1=C/c1cccc(OC(=O)c2cccs2)c1 | 35.5 µM (active) | 
12 | CC(C)(C)OC(=O)NCC(=O)NNC(=O)C(C(=O)OCc1ccccc1)c1ccccc1 (centres undefined) |  | -3.79
13 | N#Cc1ccc(NC(=O)COC(=O)CNC(=O)C2CCCCC2)cc1 | 14.1 µM (active) | 
14 | C=Cc1nc(Nc2cc(F)cc(F)c2)nc(NC2CCCC2)n1 |  | -5.68
15 | O=C(NCc1nnc(-c2nc3ccccc3[nH]2)o1)C1CCCCC1 |  | -3.39
16 | O=C(NCCc1nc2ccccc2[nH]1)c1cc([N+](=O)[O-])cc([N+](=O)[O-])c1 | 0.794 µM (active) | 
17 | CSCC[C@H](NC(=O)COc1ccc(Cl)cc1Cl)c1nc2ccccc2[nH]1 | 2.82 µM (active) | 
18 | Cc1ccc(CN(Cc2cc3cc(C)ccc3[nH]c2=O)Cc2nnnn2Cc2ccccc2)cc1 |  | -18.6
19 | C=CCn1c(SCC(=O)Nc2cc3oc4ccccc4c3cc2OC)nnc1-c1cnccn1 |  | -11.8
20 | COc1cccc(-c2nn3c(-c4cc(C)[nH]n4)nnc3s2)c1 |  | -5.64

Row | Compound | Potency | activity change, negative = inhibition [%]
21 | O=C(CNC(=O)c1ccccc1)NCC(=O)OCC(=O)c1cccc2ccccc12 |  | -13.9
22 | O=C(CNC(=O)C1CCCC1)OC(C(=O)Nc1cc(C(F)(F)F)ccc1Cl)c1ccccc1 (centres undefined) | 7.94 µM (active) | 
23 | Cc1ccccc1C(=O)NCC(=O)OC(C(=O)Nc1cc(C(F)(F)F)ccc1Cl)c1ccccc1 (centres undefined) | 12.6 µM (active) | 
24 | O=C(c1ccc(OCCN2CCCCC2)cc1)c1c(-c2ccc(O)cc2)sc2cc(O)ccc12 |  | -21.2
25 | CC1CCCN(c2ccc(C(=O)OCC(=O)N3c4ccccc4Sc4ccccc43)cc2[N+](=O)[O-])C1 (centres undefined) |  | -7.68
26 | COc1ccccc1OCCn1c(CCNC(=O)C2CCCCC2)nc2ccccc21 | 1.41 µM (active) | 
27 | N#Cc1nc(NCC(F)F)nc(Nc2cc(F)cc(F)c2)n1 | 0.0251 µM (active) | 
28 | O=C(NCCO)c1ccc2nc(-c3ccco3)c(-c3ccco3)nc2c1 | 14.1 µM (active) | 
29 | COc1cccc(Nc2nc(C#N)nc(NC3CCCC3)n2)c1 | 0.199 µM (active) | 
30 | CCc1ccc2[nH]c(=O)c(CN(Cc3ccccc3)Cc3nnnn3Cc3ccccc3)cc2c1 |  | -20
31 | Cc1cccc(OCCCn2c(CCNC(=O)C3CCCCC3)nc3ccccc32)c1 | 794 nM (active) and 708 nM (active) | 
32 | Cc1cccc(C)c1OCCCn1c(CCNC(=O)C2CCCCC2)nc2ccccc21 | 1.26 µM (active) and 1.58 µM (active) | 
33 | CC(C)(C)OC(=O)Cc1nnc(C(C(=O)OCc2ccccc2)c2ccccc2)o1 (centres undefined) |  | -12.3
34 | O=c1cc(-c2ccccc2Cl)oc2c(NS(=O)(=O)c3cc(Cl)cc(Cl)c3O)ccc(O)c12 | 7.08 µM (active) | 
35 | CCc1ccc(OCCCn2c(CCCNC(=O)C3CCCCC3)nc3ccccc32)cc1 |  | -18.8
36 | CC(C)(C)OC(=O)NCC(=O)NNC(=O)c1cc2ccccc2[nH]1 |  | -2.11
37 | N#Cc1nc(N2CCCCC2)nc(N(c2ccccc2)c2ccccc2)n1 | 2.24 µM (active) | 
38 | CCc1ccc(OCCCCn2c(CCNC(=O)C3CCCCC3)nc3ccccc32)cc1 | 1.58 µM (active) | 
39 | O=C(NCCCO)c1ccc2nc(-c3ccco3)c(-c3ccco3)nc2c1 | 12.6 µM (active) | 

Reference: PubChem BioAssay AID2158 (National Center for Advancing Translational Sciences (NCATS), 2009)
